Laboratory results taken from ChEMBL document CHEMBL4513216, “Probing the Open Global Health Chemical Diversity Library for Multistage-Active Starting Points for Next-Generation Antimalarials” (ACS Infect Dis, 2020).
Out of some 65,000 compounds screened, about 2,100 (3.2%) showed an effect of 50% or more. The median lay at about -52%. The entries come from a sample that favours strong results as a whole.

system: Plasmodium falciparum; assay: Screen against P. falciparum Asexual Blood Stage (ABS), at 5uM; format: functional, Dd2; conditions: tested at 5 uM

SMILES | INHIBITION
N[C@H]1CN(C(=O)c2cnc3cc(Cl)ccc3c2O)C[C@@H]1C1CC1 | -22.9%
CCC(Nc1nc(C)nc2onc(C)c12)c1nc(C)c(C)s1 (centres undefined) | -38.1%
CCN(Cc1cnn(C)c1)C[C@H]1CC[C@@H](Cc2ccc(OC)nc2)O1 | 4.73%
CCOCC1c2c(cnn2C)CCN1C(=O)c1ccncn1 (centres undefined) | -224%
CCCn1ncc(-c2ccnc(N[C@@H]3C[C@H]4CC[C@@H]3C4)n2)c1C | -34.5%
Cc1ccc(CNCC2CCCN2c2cccnn2)s1 (centres undefined) | 46.6%
Cc1ccc(CN(Cc2cccnc2)C2CC(C)(C)NC(C)(C)C2)s1 | 69.6%
COc1cc(NC(=O)N2CCCC2c2nncn2C)ccc1Br (centres undefined) | -53.7%
O=C(c1cc(-n2cccn2)ccc1Cl)N1CCC(N2CCCC2=O)CC1 | -100%
O=c1cc(-c2cc(O)cc(CCC3CCCCN3)c2)cc[nH]1 (centres undefined) | 0.568%
CS(=O)(=O)c1ccc(CN2CCCCC2c2cccc(F)c2)cc1 (centres undefined) | -36.8%
CCN(C)c1cc(CNC(=O)CNC(=O)CC2CCCCC2)ccn1 | -24.9%
CN(C)S(=O)(=O)N1CCCC(c2nccnc2-c2cccc(Cl)c2)C1 (centres undefined) | -85.8%
O=C(NCCn1ccnc1)N1CCCC1c1ccsc1 (centres undefined) | -159%
CSc1nccc(N2CCC(NCCN3CCOCC3)CC2)n1 | -47.4%
CN1CCN(c2ccc(Br)cc2NC(=O)c2ccco2)CC1 | 53%
CC1(C)CN(Cc2c[nH]c(CC3CCCC3)n2)CC[C@]1(C)O | -29.5%
CC(C)CCN1CCc2nc(N3CCOCC3)nc(NC(C)C)c2C1 | 8.26%
Cc1ccc(-c2nc(CSCCC(=O)NC(N)=O)co2)c(C)c1 | -115%
CN(C)CC1CSCCCN1S(=O)(=O)Cc1cccc(F)c1 (centres undefined) | 58.6%
O=C(c1csc(I)c1)N1CCc2c(ncn2C2CC2)C1 | -41.85%
c1cnnc(NCC2CN(Cc3ccon3)CCO2)c1 (centres undefined) | -114%
Cc1ccc(-c2noc(CN3CCC(N4CCNC4=O)CC3)n2)cc1 | -63.1%
CCn1ccnc1CN1CCN(CC(=O)NC2CCOCC2)CC1 | -29%
COCCN1C[C@@H]2CC[C@H]1CN(C(=O)c1ccc(Cl)cc1)C2 | -61.5%
Cc1cnn(C2CN(CC(O)c3ccc(F)cc3)C2)c1 (centres undefined) | 57.4%
COC(=O)[C@H]1C[C@@H](O)CCN1S(=O)(=O)c1cc(C)c(Cl)cc1C | -190%
COCCN1CCC(c2nc3ccc(N4CCCC4)cn3n2)CC1 | -45.6%
CN(C)CC1(O)CCCN(C(=O)Cc2ccc(Cl)c(Cl)c2)C1 (centres undefined) | 58.9%
